# Screening results: PubChem, several laboratories
# BoNT A protease = BoNT A light chain protease inhibition | multiplex microsphere protease substrate cleavage, flow cytometry | inhibition, % at 10 µM | hit rate 0.17% among 360,000
# BoNT-F LC inh = BoNT F light chain protease inhibition | Multiplex microsphere protease cleavage assay, flow cytometry | inhibition, % at 10 µM | hit rate 0.22% among 360,000; in the data active means inhibition above about 35%, passing the limit was not always enough; inconclusive means no clear call, values can overlap the other calls
# Bead autofluor = counter-screen for toxin protease inhibitors: compound fluorescence; compound autofluorescence counterscreen, microsphere flow cytometry; hits give high values; fluorescence intensity (no concentration beside the values); hit rate 3.1% among 360,000; in the data active means fluorescence intensity above about 16000; inconclusive means no clear call, values can overlap the other calls
# TcdB GH inh = blocks C. difficile toxin B glycohydrolase activity; inhibition, % at 9.99 µM; hit rate 0.24% among 350,000; P18177; TcdB glycohydrolase enzymatic assay, plate reader; in the data active means inhibition above about 10%
# Anthrax LF inh2 = inhibitors of Bacillus anthracis lethal factor protease; hit rate 0.12% among 360,000; inhibition, % at 10 µM; AID 588501; multiplex microsphere protease cleavage assay, LF; P15917
# Hits are given with their value; . = inactive; ? = inconclusive; / = no result given. Shown is part of a subset that was picked to be rich in hits. Unless noted, no stated cut-off is given here; in the data, active means inhibition above about 30%; inconclusive means no clear call, values can overlap the other calls; inactive means below that.
SMILES,BoNT A protease,BoNT-F LC inh,Bead autofluor,TcdB GH inh,Anthrax LF inh2
CC(C)(NO)/C(=N\O)c1ccccc1,.,.,.,/,.
Cc1csc(NC(=O)C2CCC(C)(C(=O)O)C2(C)C)n1 (stereo unspecified),.,.,20359,/,.
Cc1nnc(NC(=O)CSc2nc3ccccc3o2)s1,.,.,.,.,.
O=C(Nc1ccc(Br)cc1Cl)c1cnccn1,?,.,17512,.,.
COc1ccc(/C=N/N2CCN(c3ccccc3OC)CC2)cc1OC,?,.,16494,/,.
C[C@H](CO)N1C[C@H](C)[C@H](CN(C)Cc2ccncc2)Oc2ccc(NS(=O)(=O)c3ccc(F)cc3)cc2C1=O,/,/,/,.,/
CCc1c(C)sc(NC(=O)OC)c1C(=O)N1CCCCC1,.,.,.,/,.
CC(C)(C)NC(=O)C1CC(=O)OC1(C)C (stereo unspecified),.,.,21395,/,.
CCN(CC)CCn1c(NCc2ccco2)nc2ccccc21,.,.,21505,.,.
COc1ccc(C(=O)NC(=S)NCc2ccccc2)cc1OC,.,.,.,.,.
Cc1cc(=O)oc2c(CN3CCN(CCO)CC3)c(O)ccc12,.,.,.,.,.
CNc1ccccc1-c1nc2ccccc2n(C)c1=O,.,?,.,/,.
O=C(CSc1ccc2nnc(-c3ccccc3)n2n1)NCc1ccco1,?,.,20999,/,.
O=C(/C=C/Nc1cccc(C(F)(F)F)c1)C(F)(F)F,?,.,20521,.,.
CN1CCN(C2=C(Cl)C(=O)C(c3cnc(N4CCCCC4)s3)=C(Cl)C2=O)CC1,.,.,19751,/,.
CC(C)NC(=O)N(C)C[C@@H]1OCc2ccccc2-c2ccccc2C(=O)N([C@@H](C)CO)C[C@H]1C,/,/,/,.,/
C/C=C/c1cnc2c(c1)C(=O)N([C@@H](C)CO)C[C@@H](C)[C@H](CN(C)C(=O)Nc1ccc(OC)cc1)O2,/,/,/,.,/
COc1ccccc1NC(=O)CSc1nnc(Cc2cccn2C)n1CCc1ccccc1,.,.,24958,/,.
COc1ccc(C(=O)N2CCN(Cc3cc(OC)ccc3OC)CC2)cc1,.,?,.,.,.
Cc1ccc(S(=O)(=O)N(C)C[C@@H]2Oc3ccc(NC(=O)Cc4cn(C)c5ccccc45)cc3CC(=O)N([C@@H](C)CO)C[C@H]2C)cc1,/,/,/,.,/
CCc1cccc(NC(=O)CCc2nc(-c3cccs3)no2)c1,.,.,.,.,.
CCOC(=O)c1sc(NC(=O)c2ccc(=O)[nH]c2)nc1C,.,37,.,.,.
COC(=O)/C=C(\C)NC(=O)c1ccc(F)cc1,.,.,.,/,.
O=C(C[C@@H]1CC[C@@H](NC(=O)C2CCOCC2)[C@H](CO)O1)Nc1ccccc1,/,/,/,.,/
COc1ccc(O)c(/C=C2/SC(=S)N(Cc3ccccc3)C2=O)c1,.,?,.,.,.
SMILES,BoNT A protease,BoNT-F LC inh,Bead autofluor,TcdB GH inh,Anthrax LF inh2
CC(=O)Cn1cnc2c(cnn2-c2ccc(F)cc2)c1=O,.,.,.,.,.
Nc1nc(NCc2ccccc2)nc(Nc2cccc(F)c2)c1[N+](=O)[O-],.,.,22824,/,.
CN(C)CC(=O)N1[C@@H]2c3ccc(C4=CCCC4)c(=O)n3C[C@H]1[C@H](CO)[C@H]2C(=O)NCC1CCCCC1,/,/,/,.,/
CCCc1nc(S(=O)(=O)Cc2ccc(Cl)cc2Cl)n[nH]1,.,.,17841,/,.
Cc1ccc(NC(=S)N2CCN(C(=O)C3CCCO3)CC2)c(C)c1 (stereo unspecified),?,.,22658,/,.
CC1=NN(C(=O)Cc2ccccc2)C(O)(c2cccnc2)C1 (stereo unspecified),?,.,21683,/,.
FC(F)(F)c1cc(Cl)c2nc(-c3ccccc3)c(Cc3ccsc3)n2c1,.,.,.,10.4,.
CCNC(=O)C[C@H]1CC[C@H]2[C@H](COc3ccc(NC(=O)c4ccc5c(c4)OCO5)cc3C(=O)N2C)O1,/,/,/,.,/
CCC#CCN(Cc1ccccc1Br)[C@H](/C=C/c1ccccc1)[C@@H](O)Cc1ccccc1,/,/,/,.,/
Cc1cc(=O)oc(C)c1C(=O)NCC1COc2ccccc2O1 (stereo unspecified),.,.,20933,.,.
O=C(C[C@@H]1CC[C@H]2[C@@H](COC[C@@H](O)CN2Cc2ccc(Oc3ccccc3)cc2)O1)Nc1nccs1,/,/,/,27,/
CCSc1nc2ccccc2n1C(=O)c1ccc(S(=O)(=O)N2CCCCCC2)cc1,.,.,.,/,.
CCC(=O)N1C[C@H]2[C@@H](c3ccccc31)[C@@H](CO)N2Cc1ccccc1Cl,/,/,/,.,/
O=C(CSc1nc(-c2ccccc2)c(-c2ccccc2)o1)Nc1nncs1,.,.,.,/,.
COc1cnc(-c2ccccn2)nc1Sc1cccc(Cl)c1,.,.,17458,/,.
Cc1ccc(CNc2nc(C)nc3sc4c(c23)CCC4)cc1,?,.,17440,/,.
COc1ccccc1CNC(=O)C[C@H]1C[C@@H]2c3cc(NC(=O)c4ccc5c(c4)OCO5)ccc3O[C@@H]2[C@@H](CO)O1,/,/,/,.,/
CC1(C)NC(C)(C)C(O)(C(N)=O)C1=O (stereo unspecified),.,.,23198,/,.
O=c1c2ccccc2nc(/C=C/c2ccc(O)cc2)n1-c1ccccc1O,.,.,.,12,.
O=C(Oc1coc(CSc2nnc(NC(=O)C3CC3)s2)cc1=O)c1c(F)cccc1F,48,.,.,.,.
CC1(C)Cc2nc3sc4c(=O)n(CC(=O)NCc5ccco5)cnc4c3cc2CO1,?,.,19965,/,.
COc1ccc(NC(=O)Nc2ccc3c(c2)C(=O)N([C@H](C)CO)C[C@@H](C)[C@H](CN(C)S(=O)(=O)c2ccc(F)cc2)OCCCC[C@@H](C)O3)cc1,/,/,/,.,/
COc1ccc(CCNC(=O)C2CCN(Cc3nc(-c4ccc(Cl)cc4)oc3C)CC2)cc1OC,.,.,.,.,.
COc1ccc2c3c([nH]c2c1)[C@H](CO)N(S(C)(=O)=O)CC31CCN(C(=O)c2ccccc2)CC1,/,/,/,.,/
C[C@@H](NC(=O)C[C@@H]1C=C[C@H](NC(=O)C2CCC2)[C@@H](CO)O1)c1ccccc1,/,/,/,.,/
SMILES,BoNT A protease,BoNT-F LC inh,Bead autofluor,TcdB GH inh,Anthrax LF inh2
CN1c2ccc(-c3ccccc3)cc2[C@H]2[C@H](CCN2C(=O)Cc2cccnc2)[C@@H]1CO,/,/,/,.,/
O=C(C[C@H]1CC[C@H]2NC[C@@H](O)COC[C@@H]2O1)Nc1ccccc1,/,/,/,.,/
C[C@@H]1CN([C@@H](C)CO)C(=O)c2cc(NC(=O)Nc3ccc(F)cc3)ccc2O[C@H]1CN(C)Cc1ccc(C(F)(F)F)cc1,/,/,/,.,/
CCn1nc(NC(=O)c2ccncc2)c2cc3cc(C)ccc3nc21,.,?,.,/,.
CCCCNC(=O)COC(=O)c1c2c(nc3ccccc13)/C(=C/c1cccs1)CC2,39,.,.,/,.
Cc1noc(C)c1S(=O)(=O)N(C)C[C@@H]1Oc2ccc(NS(=O)(=O)c3ccc(Cl)cc3)cc2C(=O)N([C@@H](C)CO)C[C@@H]1C,/,/,/,.,/
C[C@H](NC(=O)C[C@H]1C=C[C@@H](NC(=O)c2cccnc2)[C@H](CO)O1)c1ccccc1,/,/,/,.,/
Cc1cnc(NC(=O)CSc2nnc(Cc3ccccc3)n2C)s1,.,.,21335,/,.
